A short description of experiment [1]: qHTS of pediatric cancer cell lines to identify multiple opportunities for drug repurposing: Confirmatory screen for control Hh wild type fibroblast cells (AID 1347121). Further: nearly all actives have a fitted effect of over 70% in size. The procedure, abridged: (§1)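 Viability after 48 h compound treatment at 37C, 500-1,000 cells/well, read as ATP luminescence with CellTiter-Glo. Primary screens used 11-point (MIPE, 0.78 nM-46 µM) or 8-point (NPC, 0.59 nM-46 µM) final concentrations; follow-up screens used 11-point dilutions.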
(Quantitative high-throughput screening tests each substance at several concentrations.)

Experiment [2] is described as follows: qHTS of pediatric cancer cell lines to identify multiple opportunities for drug repurposing: Confirmatory screen for Rh41 cells (AID 1347123).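 Further: 48 h compound exposure; nearly all actives have a fitted effect of over 60% in size.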 Further: potency means the concentration at half of the fitted maximal effect. The procedure, abridged:
as §1

Experiment [3] is described as follows: qHTS of pediatric cancer cell lines to identify multiple opportunities for drug repurposing: Confirmatory screen for Saos-2 cells (AID 1347127). Further: nearly all actives have a fitted effect of over 60% in size. Further: potency means the concentration at half of the fitted maximal effect. The procedure, abridged: as §1
For experiment [4], the system named is Zika virus NS2B-NS3 protease. The experiment in a line: Primary screen GU AMC qHTS for Zika virus inhibitors (AID 1347154). Further: nearly all actives have a fitted effect of over 70% in size. A digest of the protocol: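 Unlinked Zika NS2B hydrophilic domain–NS3 protease complex at 25 nM in 10 mM Tris-HCl pH 8.0, 0.01% Tween 20, with an AMC peptide substrate. Fluorescence change (340/450 nm) over 15 min at room temperature, normalized to controls, fitted to 4-parameter Hill.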

Experiment [5] can be described thus: qHTS of pediatric cancer cell lines to identify multiple opportunities for drug repurposing: Confirmatory screen for U-2 OS cells (AID 1347122). Further: nearly all actives have a fitted effect of over 65% in size. Further: potency means the concentration at half of the fitted maximal effect. A digest of the protocol:
as §1

The nature of experiment [6]: qHTS of pediatric cancer cell lines to identify multiple opportunities for drug repurposing: Confirmatory screen for RD cells (AID 1347124).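 Further: cells exposed to compound for 48 h before viability readout; nearly all actives have a fitted effect of over 65% in size.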 Further: potency means the concentration at half of the fitted maximal effect. The procedure, abridged: as §1
Experiment [7] in a line: qHTS of pediatric cancer cell lines to identify multiple opportunities for drug repurposing: Confirmatory screen for Rh18 cells (AID 1347125). Further: nearly all actives have a fitted effect of over 55% in size. Further: potency means the concentration at half of the fitted maximal effect. The procedure, abridged: as §1
Experiment [8] is described as follows: qHTS of pediatric cancer cell lines to identify multiple opportunities for drug repurposing: Confirmatory screen for Rh30 cells (AID 1347126). Further: nearly all actives have a fitted effect of over 55% in size. Further: potency means the concentration at half of the fitted maximal effect. A digest of the protocol:
as §1

Experiment [9] can be described thus: qHTS of pediatric cancer cell lines to identify multiple opportunities for drug repurposing: Confirmatory screen for OHS-50 cells (AID 1347128).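 Further: compound exposure lasted 48 h at 37 degrees C; nearly all actives have a fitted effect of over 55% in size.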 Further: potency means the concentration at half of the fitted maximal effect. The procedure, abridged: as §1
A short description of experiment [10]: qHTS of pediatric cancer cell lines to identify multiple opportunities for drug repurposing: Confirmatory screen for SK-N-SH cells (AID 1347129).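 Further: cells exposed to compound for 48 h before viability read; nearly all actives have a fitted effect of over 60% in size.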 Further: potency means the concentration at half of the fitted maximal effect. The procedure, abridged: as §1
Experiment [11] concerns Zika virus NS2B-NS3 protease (unlinked complex). The experiment can be described thus: Primary screen GU Rhodamine qHTS for Zika virus inhibitors: Unlinked NS2B-NS3 protease assay (AID 1347159). Further: nearly all actives have a fitted effect of over 60% in size. Further: potency means the concentration at half of the fitted maximal effect. A digest of the protocol: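 Buffer 10 mM Tris-HCl pH 8.0, 0.01% Tween 20. Unlinked protease 25 nM; compound preincubation 15 min, RT, protected from light. Substrate Rhod110, 1.5 microM; ~15% conversion in 15 min.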

Experiment [12] relates to Zika virus NS2B-NS3 protease (linked construct). The experiment in a line: Primary screen NINDS Rhodamine qHTS for Zika virus inhibitors (AID 1347160). Further: nearly all actives have a fitted effect of over 55% in size. The procedure, abridged: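 Aprotinin served as in-plate control. Conditions: 25 nM linked NS2B-NS3, pH 8.0 Tris buffer, titrated compounds, 15 min preincubation and 15 min reaction with 1.5 microM Rhod110 substrate at room temperature.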

SMILES strings stand for the structures. Inconclusive results are not listed. Values without a mark were called inactive. The source made the active and inactive calls. The call rests on the fitted dose curve; in most records, active means well fitted curve in the direction sought with a large enough effect; inconclusive means small, poorly fitted or top-dose-only effect, or another doubt; inactive means no such curve, though single readings can be large; an effect the other way counts as inactive or inconclusive.

As to `CC(C)C[C@@H](C(=O)N[C@H](C(=O)OC1CCCC1)c1ccccc1)[C@H](O)C(=O)NO`, the Potency result in [1] and in experiment [4] was “inactive” throughout. The Potency in experiment [2] is 11.7 µM (active); in [3], 5.85 µM (active).
In the case of `CCNC(=O)c1noc(-c2cc(C(C)C)c(O)cc2O)c1-c1ccc(CN2CCOCC2)cc1`, the Potency in experiment [5] is 0.117 µM (active); in experiment [2], 0.0465 µM (active); in experiment [6], 0.0737 µM (active); in [7] it was 0.0928 µM (active); in experiment [8], 0.0737 µM (active); in experiment [3], 0.131 µM (active). Moreover, the Potency was 0.147 µM (active) in experiment [9] and 0.132 µM (active) in [10]. The Potency result in experiment [4] and in [11] was “inactive” in each case.
As to `COc1cc([C@@H]2c3cc4c(cc3[C@@H](O[C@@H]3O[C@@H]5CO[C@@H](C)O[C@@H]5[C@H](O)[C@@H]3O)[C@H]3COC(=O)[C@H]23)OCO4)cc(OC)c1O`, the Potency result in experiment [1], in [6] and in experiment [4] was “inactive” throughout. Moreover, the Potency in experiment [2] is 4.14 µM (active); in experiment [8] it was 4.65 µM (active); in experiment [3], 5.22 µM (active); in experiment [9], 8.27 µM (active).
`CC1=C[C@@H]2[C@@H]([C@@H](O)C[C@@]3(C)[C@H]2C[C@@H](C)[C@]3(O)C(=O)CO)[C@@]2(C)Cc3cnn(-c4ccccc4)c3C=C12`: the Potency result in experiment [5], in experiment [7], in experiment [8], in experiment [3] and in [4] was “inactive” in each case. Further, the Potency in experiment [2] was 23.3 µM (active).
In the case of `O=C(c1ccc(F)c(F)c1Nc1ccc(I)cc1F)N1CC(O)([C@H]2CCCCN2)C1`, the values for the Potency in experiment [5] and in experiment [2] were 2.61 µM (active) and 14.7 µM (active), respectively. Besides, in [4], the Potency entry is “inactive”.
Consider `CC(C)(C)c1[nH]cnc1C=c1[nH]c(=O)c(=Cc2ccccc2)[nH]c1=O`, for which the Potency is 0.0227 µM (active) in [2], 0.018 µM (active) in experiment [6] and 0.0202 µM (active) in experiment [8].
With `CN1N=C(N)c2cn([C@@H]3O[C@H](COP(=O)(O)O)[C@@H](O)[C@@H]3O)c3ncnc1c23`, the Potency in experiment [2] was 1.17 µM (active); in experiment [7] it was 0.329 µM (active); in experiment [3], 1.85 µM (active); in [9], 1.17 µM (active); in experiment [10], 1.05 µM (active). In experiment [4], the Potency result is “inactive”.
On to `COc1ccc2c(c1)c(C1=C(c3c[nH]c4ccccc34)C(=O)NC1=O)cn2CCCN(C)C`, for which the Potency was 20.8 µM (active) in experiment [2], 2.33 µM (active) in experiment [8], 23.3 µM (active) in [9] and 16.6 µM (active) in experiment [10]. Also, the Potency entry in experiment [3] and in experiment [4] was “inactive” in each case.
As for `C[C@@H]1O[C@@H](O[C@H]2CC[C@@]3(C)[C@H](CC[C@@H]4[C@H]3C[C@@H](O)[C@]3(C)[C@@H](C5=CC(=O)OC5)CC[C@]43O)C2)C[C@H](O)[C@@H]1O[C@H]1C[C@H](O)[C@H](O[C@H]2C[C@H](O)[C@@H](O)[C@@H](C)O2)[C@H](C)O1` (stereo in doubt), the Potency in [2] was 0.107 µM (active); in [8], 0.339 µM (active); in experiment [3], 1.91 µM (active); in experiment [10], 0.215 µM (active). Besides, the Potency entry in experiment [9] and in experiment [4] was “inactive” each time.
Take `O=C(CC12CC3CC(CC(C3)C1)C2)Nc1cccc2nc(NCCNCCO)ccc12`: in [2], the Potency is 13.1 µM (active). Moreover, the Potency result in experiment [10], in [4], in experiment [11] and in experiment [12] was “inactive” throughout.
Regarding `C[C@@]1(c2cc(-c3cncnc3)c(F)cc2F)CCSC(N)=N1`, the Potency in experiment [2] is 7.37 µM (active). The Potency entry in experiment [8], in [4], in experiment [11] and in experiment [12] was “inactive” in each case.
For the compound `COc1cc2c(cc1OC)[C@@H]1Cc3ccc(OC)c(OC)c3CN1CC2`, the Potency result in experiment [5], in experiment [10] and in experiment [4] was “inactive” throughout.
`CCC(c1ccc(O)cc1)C(CC)c1ccc(O)cc1` (stereo not drawn): the Potency result in experiment [5], in experiment [3], in [10] and in experiment [4] was “inactive” throughout. Further, the Potency in experiment [6] is 10.4 µM (active).
In the case of `CC1(C)CC(=O)c2c(C(F)(F)F)nn(-c3ccc(C(N)=O)c(NC4CCC(O)CC4)c3)c2C1` (stereo not drawn), the Potency in experiment [5] was 0.185 µM (active); in experiment [2], 0.369 µM (active); in experiment [8] it was 0.369 µM (active); in experiment [10] it was 0.264 µM (active). The Potency result in [4] and in [11] was “inactive” throughout.
With `CC(C)C[C@H](NC(=O)c1cc2ccccc2s1)C(=O)N1CCN(C(=O)[C@H](CO)NS(=O)(=O)c2ccc(Cl)cc2Cl)CC1`, the Potency in [5] is 0.0293 µM (active); in [2], 18.5 µM (active). In addition, in experiment [4], the Potency result is “inactive”.
Turning to `C[C@H](c1ccc(F)cc1CCCC(=O)O)N(c1cc(F)ccc1F)S(=O)(=O)c1ccc(Cl)cc1`, the Potency result in experiment [5], in experiment [2], in experiment [8], in [3] and in [10] was “inactive” in each case. In addition, the Potency in [11] was 14.1 µM (active).
For `Cc1nn(Cc2ccccc2Cl)c(C)c1CN(C)CC(O)COc1ccc(Cl)cc1` (stereo not drawn), the Potency in experiment [5] is 18.5 µM (active). The Potency entry in experiment [4] is “inactive”.
With `COC(=O)Nc1ccc(-c2nc(N3CCOCC3)c3cnn(C4CCN(C(=O)OC)CC4)c3n2)cc1`, the Potency is 2.61 µM (active) in [2], 16.5 µM (active) in [9] and 4.18 µM (active) in experiment [10]. Also, the Potency result in [4] is “inactive”.
As to `CC(C)n1c(C=C[C@H](O)C[C@H](O)CC(=O)O)c(-c2ccc(F)cc2)c2ccccc21`, the Potency is 3.69 µM (active) in [5]; 20.8 µM (active) in experiment [2]; 10.4 µM (active) in [6]; 1.04 µM (active) in experiment [3]; 10.4 µM (active) in [9]; 4.18 µM (active) in [10].
For the compound `Nc1[nH]nc2nnc(-c3c(-c4ccccc4)nn4ccccc34)cc12`, the Potency entry in [2], in [10], in [4] and in [11] was “inactive” each time. In addition, in experiment [7], the Potency was 20.8 µM (active).
As to `CN(C(Cc1ccc(OS(=O)(=O)c2cccc3cnccc23)cc1)C(=O)N1CCN(c2ccccc2)CC1)S(=O)(=O)c1cccc2cnccc12` (stereo not drawn), the Potency in experiment [2] and in experiment [9] was 5.22 µM (active) throughout. Besides, the Potency result in experiment [10] and in [4] was “inactive” in each case.
Take `CCC(C)SSc1ncc[nH]1` (stereo not drawn): the Potency in experiment [2] is 9.27 µM (active); in [10] it was 16.6 µM (active). Besides, the Potency entry in [4] was “inactive”.
Take `CN[C@@H]1CN(c2ccc3c(=O)c(C(=O)O)cn(-c4nccs4)c3n2)C[C@@H]1OC`: the Potency in experiment [6] was 14.4 µM (active); in [7] it was 14.4 µM (active); in [9], 6.44 µM (active); in experiment [10] it was 7.24 µM (active). In addition, the Potency result in [3] is “inactive”.
As for `CNC(=O)[C@H](CC1=CN=C2C=CCC=C12)NC(=O)[C@@H](CC(=O)NO)CC(C)C`, the Potency in experiment [5] was 4.14 µM (active); in [2] it was 2.93 µM (active); in [8] it was 1.47 µM (active). Moreover, the Potency entry in experiment [10] and in experiment [4] was “inactive” in each case.
